Records with an inconclusive call do not appear. Activity calls are given as the source filed them. How the source made its calls, unless noted: active means hit-call score of the fitted dose curve at least 0.9, where 1 is the maximum; inactive means score below 0.9.
Assays:
[1] = BSK_3C_Proliferation: Cell Proliferation Assessment in the BioMAP Diversity Plus: 3C Assay (AID 2283006); settings: primary human endothelial cells (HUVEC);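 on AC50: potency may reflect either rise or fall in cell number versus DMSO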
How it was run: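 Subconfluent HUVEC (3C system) cultured with chemical; relative cell number read at 48 h by sulforhodamine B total-protein staining (0.1% SRB after 10% TCA fixation, 560 nm). Bidirectional fit relative to DMSO.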

[2] = molecular target: Peroxisome proliferator-activated receptor gamma (Homo sapiens) (UniProt P37231); assay: ATG_PPARg_TRANS: Attagene TRANS-FACTORIAL HepG2 Assay for human Peroxisome Proliferator-activated Receptor-gamma (PPARg) (AID 2283007; active means hit-call score of the fitted dose curve at least 0.9, where 1 is the maximum)
Chain of Peroxisome proliferator-activated receptor gamma (Homo sapiens) (P37231 whole entry, looked up): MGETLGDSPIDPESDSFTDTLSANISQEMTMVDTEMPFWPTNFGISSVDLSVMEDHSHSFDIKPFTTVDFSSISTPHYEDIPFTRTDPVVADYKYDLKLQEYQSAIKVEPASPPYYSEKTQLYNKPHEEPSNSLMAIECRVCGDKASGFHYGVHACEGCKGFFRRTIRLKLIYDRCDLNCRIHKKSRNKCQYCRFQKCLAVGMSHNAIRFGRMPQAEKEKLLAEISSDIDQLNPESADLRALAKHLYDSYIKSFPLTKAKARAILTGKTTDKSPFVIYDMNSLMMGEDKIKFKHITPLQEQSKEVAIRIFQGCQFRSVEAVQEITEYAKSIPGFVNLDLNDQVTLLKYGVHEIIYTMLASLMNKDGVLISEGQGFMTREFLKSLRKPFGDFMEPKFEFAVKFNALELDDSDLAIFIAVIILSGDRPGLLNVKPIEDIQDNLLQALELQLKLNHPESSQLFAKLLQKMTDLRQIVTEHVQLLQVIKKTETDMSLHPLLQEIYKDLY
How it was run: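 Multiplexed reporter transcription units in HepG2, 24 h dosing, reporter transcripts quantified by fluorescent RT-PCR and capillary electrophoresis. Increase over DMSO scored.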

[3] = molecular target: human RAR-related Orphan Receptor gamma (RORg), RORC (gene 6097) (UniProt P51449); assay: ATG_RORg_TRANS: Attagene TRANS-FACTORIAL HepG2 Assay for human RAR-related Orphan Receptor gamma (RORg) (AID 2283011; active means hit-call score of the fitted dose curve at least 0.9, where 1 is the maximum)
Chain of human RAR-related Orphan Receptor gamma (RORg), RORC (gene 6097) (P51449 whole entry, looked up, the tested form may be a part): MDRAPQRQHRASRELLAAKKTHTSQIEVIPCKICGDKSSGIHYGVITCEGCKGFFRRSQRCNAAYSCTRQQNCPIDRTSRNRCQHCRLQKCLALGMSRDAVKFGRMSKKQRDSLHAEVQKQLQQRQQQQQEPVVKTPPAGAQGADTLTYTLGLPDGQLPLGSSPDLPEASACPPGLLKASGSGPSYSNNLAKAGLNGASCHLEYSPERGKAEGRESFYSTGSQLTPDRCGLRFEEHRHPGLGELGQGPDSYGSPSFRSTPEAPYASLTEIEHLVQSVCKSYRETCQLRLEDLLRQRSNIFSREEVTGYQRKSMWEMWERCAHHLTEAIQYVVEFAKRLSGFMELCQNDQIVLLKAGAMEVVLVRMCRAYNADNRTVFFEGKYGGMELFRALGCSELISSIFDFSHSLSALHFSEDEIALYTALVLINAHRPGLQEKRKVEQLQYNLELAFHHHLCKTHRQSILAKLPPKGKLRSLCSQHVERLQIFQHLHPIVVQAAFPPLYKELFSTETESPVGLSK
How it was run: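 First, HepG2 liver cells were transfected with GAL4-UAS-driven reporter constructs and the RORg-Gal4 fusion. Next, they were treated with chemical for 24 h. Finally, reporter mRNA was quantified by RT-PCR and capillary electrophoresis, with upward activity fitted against DMSO.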

[4] = molecular target: Retinoic acid receptor RXR-alpha (Homo sapiens) (UniProt P19793); assay: ATG_RXRa_TRANS: Attagene TRANS-FACTORIAL HepG2 Assay for human Retinoid X Receptor alpha (RXRa) (AID 2283012; active means hit-call score of the fitted dose curve at least 0.9, where 1 is the maximum)
Chain of Retinoic acid receptor RXR-alpha (Homo sapiens) (P19793 whole entry, looked up, the tested form may be a part): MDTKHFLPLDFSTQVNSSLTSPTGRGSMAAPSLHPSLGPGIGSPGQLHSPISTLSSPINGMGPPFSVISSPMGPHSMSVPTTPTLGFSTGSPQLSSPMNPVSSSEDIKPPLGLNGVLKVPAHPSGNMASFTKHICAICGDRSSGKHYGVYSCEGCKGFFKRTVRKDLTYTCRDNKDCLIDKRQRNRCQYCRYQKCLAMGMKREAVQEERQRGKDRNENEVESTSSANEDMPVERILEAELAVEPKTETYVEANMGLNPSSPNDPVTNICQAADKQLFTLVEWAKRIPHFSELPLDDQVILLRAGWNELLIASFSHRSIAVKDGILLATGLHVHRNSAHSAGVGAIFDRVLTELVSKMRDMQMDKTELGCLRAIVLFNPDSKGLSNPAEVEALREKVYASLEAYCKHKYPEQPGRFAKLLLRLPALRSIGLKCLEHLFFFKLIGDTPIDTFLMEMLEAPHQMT
How it was run: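 HepG2 cells transiently transfected with GAL4-UAS reporter units and chimeric RXRa-Gal4 protein, treated 24 h. Reporter mRNA measured by RT-PCR, fluorescent labelling, HpaI digestion and capillary electrophoresis. Induction fitted against DMSO.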

[5] = molecular target: human Retinoid X Receptor beta (RXRb), RXRB (gene 6257) (UniProt P28702); assay: ATG_RXRb_TRANS: Attagene TRANS-FACTORIAL HepG2 Assay for human Retinoid X Receptor beta (RXRb) (AID 2283013; active means hit-call score of the fitted dose curve at least 0.9, where 1 is the maximum)
Chain of human Retinoid X Receptor beta (RXRb), RXRB (gene 6257) (P28702 whole entry, looked up, the tested form may be a part): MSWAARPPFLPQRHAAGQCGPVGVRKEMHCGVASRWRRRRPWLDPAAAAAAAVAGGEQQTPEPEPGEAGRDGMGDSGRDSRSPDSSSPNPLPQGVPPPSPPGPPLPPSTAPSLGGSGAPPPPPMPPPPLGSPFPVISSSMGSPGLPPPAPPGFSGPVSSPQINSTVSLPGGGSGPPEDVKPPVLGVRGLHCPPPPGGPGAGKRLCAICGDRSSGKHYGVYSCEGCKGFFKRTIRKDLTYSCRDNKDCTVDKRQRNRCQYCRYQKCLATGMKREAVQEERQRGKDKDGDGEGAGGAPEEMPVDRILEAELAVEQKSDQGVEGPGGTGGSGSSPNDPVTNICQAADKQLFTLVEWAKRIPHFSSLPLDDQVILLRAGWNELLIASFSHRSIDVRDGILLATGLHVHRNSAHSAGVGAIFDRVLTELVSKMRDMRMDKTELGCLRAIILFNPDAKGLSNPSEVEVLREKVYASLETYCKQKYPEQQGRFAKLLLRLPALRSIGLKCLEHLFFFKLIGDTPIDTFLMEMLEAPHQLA
How it was run: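 HepG2 cells were transiently transfected with multiplexed GAL4-UAS reporters and a chimeric RXRb-Gal4 construct, then exposed for 24 h. Reporter mRNA was quantified by RT-PCR, FAM labeling, HpaI digestion and capillary electrophoresis; gain of signal was scored against DMSO.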

[6] = molecular target: human Thyroid Receptor alpha (THRa1), THRA (gene 7067) (UniProt P10827); assay: ATG_THRa1_TRANS: Attagene TRANS-FACTORIAL HepG2 Assay for human Thyroid Receptor alpha (THRa1) (AID 2283014; active means hit-call score of the fitted dose curve at least 0.9, where 1 is the maximum)
Chain of human Thyroid Receptor alpha (THRa1), THRA (gene 7067) (P10827 whole entry, looked up, the tested form may be a part): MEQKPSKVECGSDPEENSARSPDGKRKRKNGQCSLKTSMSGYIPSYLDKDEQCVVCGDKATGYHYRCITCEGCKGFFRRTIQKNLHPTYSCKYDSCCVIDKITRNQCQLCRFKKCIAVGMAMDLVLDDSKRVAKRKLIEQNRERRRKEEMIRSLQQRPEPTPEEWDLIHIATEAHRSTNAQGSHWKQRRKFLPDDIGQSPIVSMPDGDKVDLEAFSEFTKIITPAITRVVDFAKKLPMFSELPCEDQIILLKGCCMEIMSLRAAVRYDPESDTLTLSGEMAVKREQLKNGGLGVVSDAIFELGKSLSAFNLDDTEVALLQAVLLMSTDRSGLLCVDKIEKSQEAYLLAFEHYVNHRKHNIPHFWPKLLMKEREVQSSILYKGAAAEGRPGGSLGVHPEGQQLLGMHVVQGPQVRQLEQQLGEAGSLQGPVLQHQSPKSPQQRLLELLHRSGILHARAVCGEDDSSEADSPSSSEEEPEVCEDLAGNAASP
How it was run: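 Reporter transcript induction, read by capillary electrophoresis of 6-FAM-labelled RT-PCR products, reflects activity of a transfected THRa1-Gal4 fusion in HepG2 liver cells. Cells were dosed for 24 h; activity was fitted in the positive direction against DMSO.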

[7] = read-out: E-selectin (Homo sapiens) (UniProt P16581); assay: BSK_3C_Eselectin: BioMAP Diversity Plus: 3C Assay for Eselectin Biomarker Activity (AID 2283015); settings: primary human endothelial cells (HUVEC); actives raise or lower the signal
How it was run: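 ELISA read-out of E-selectin on endothelial monolayers after 24 h chemical treatment. Human umbilical vein primary cells served as the system, with DMSO defining baseline activity for bidirectional fitting.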

[8] = read-out: Interleukin-1 alpha (IL1a), IL1A (gene 3552); assay: BSK_BE3C_IL1a: BioMAP Diversity Plus: BE3C Assay for Interleukin-1 alpha (IL1a) Biomarker Activity (AID 2283016); settings: primary human bronchial epithelial cells; actives raise or lower the signal
How it was run: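 Human primary bronchial epithelial cells, 24 h chemical exposure; IL-1a quantified by ELISA, fitted bidirectionally against DMSO. Cytotoxicity assessed in parallel by SRB total-protein staining at the time of measurement.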

[9] = read-out: Monocyte Chemoattractant Protein-1 (MCP1), CCL2 (gene 6347); assay: BSK_3C_MCP1: BioMAP Diversity Plus: 3C Assay for Monocyte Chemoattractant Protein-1 (MCP1) Biomarker Activity (AID 2283017); settings: primary human endothelial cells (HUVEC); actives raise or lower the signal
How it was run: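 ELISA read-out of MCP-1 from human umbilical vein endothelial cell cultures harvested 24 h post-dosing. Gain or loss of signal was fitted relative to DMSO.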

[10] = read-out: Monocyte Chemoattractant Protein-1 (MCP1), CCL2 (gene 6347); assay: BSK_4H_MCP1: BioMAP Diversity Plus: 4H Assay for Monocyte Chemoattractant Protein-1 (MCP1) Biomarker Activity (AID 2283018); settings: primary human endothelial cells (HUVEC); actives raise or lower the signal
How it was run: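 Human umbilical vein endothelial cells (4H system) exposed to chemicals for 24 h in 96-well format. MCP-1 measured by ELISA; bidirectional fitting against DMSO, with SRB total-protein staining in parallel cultures for cytotoxicity.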

[11] = read-out: Human Leukocyte Antigen - DR isotype (HLADR), HLA-DRA (gene 3122); assay: BSK_3C_HLADR: BioMAP Diversity Plus: 3C Assay for Human Leukocyte Antigen - DR isotype (HLADR) Biomarker Activity (AID 2283019); settings: primary human endothelial cells (HUVEC); actives raise or lower the signal
How it was run: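 ELISA readout of surface HLA-DR on human umbilical vein endothelium, taken 24 h after chemical treatment. Gain- and loss-of-signal were both fitted relative to DMSO.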

[12] = read-out: Interleukin-8 (IL8), CXCL8 (gene 3576); assay: BSK_3C_IL8: BioMAP Diversity Plus: 3C Assay for Interleukin-8 (IL8) Biomarker Activity (AID 2283020); settings: primary human endothelial cells (HUVEC); actives raise or lower the signal
How it was run: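 Primary human umbilical vein endothelial cells were dosed for 24 h. IL-8 was quantified by ELISA and fitted bidirectionally against DMSO. Cytotoxicity was assessed in parallel cultures by SRB staining at 560 nm.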

[13] = read-out: Monokine induced gamma interferon (MIG), CXCL9 (gene 4283); assay: BSK_3C_MIG: BioMAP Diversity Plus: 3C Assay for Monokine induced gamma interferon (MIG) Biomarker Activity (AID 2283021); settings: primary human endothelial cells (HUVEC); actives raise or lower the signal;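 on AC50: MIG protein level measured by immunoassay in the treated endothelial cultures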
How it was run: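 HUVEC primary endothelial cultures dosed with chemical; MIG quantified by ELISA at 24 h. Data fitted bidirectionally against DMSO control, with parallel SRB total-protein staining for cytotoxicity.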

[14] = molecular target: human Vitamin D Receptor (VDR), VDR (gene 7421) (UniProt P11473); assay: ATG_VDR_TRANS: Attagene TRANS-FACTORIAL HepG2 Assay for human Vitamin D Receptor (VDR) (AID 2283022; active means hit-call score of the fitted dose curve at least 0.9, where 1 is the maximum)
Chain of human Vitamin D Receptor (VDR), VDR (gene 7421) (P11473 whole entry, looked up, the tested form may be a part): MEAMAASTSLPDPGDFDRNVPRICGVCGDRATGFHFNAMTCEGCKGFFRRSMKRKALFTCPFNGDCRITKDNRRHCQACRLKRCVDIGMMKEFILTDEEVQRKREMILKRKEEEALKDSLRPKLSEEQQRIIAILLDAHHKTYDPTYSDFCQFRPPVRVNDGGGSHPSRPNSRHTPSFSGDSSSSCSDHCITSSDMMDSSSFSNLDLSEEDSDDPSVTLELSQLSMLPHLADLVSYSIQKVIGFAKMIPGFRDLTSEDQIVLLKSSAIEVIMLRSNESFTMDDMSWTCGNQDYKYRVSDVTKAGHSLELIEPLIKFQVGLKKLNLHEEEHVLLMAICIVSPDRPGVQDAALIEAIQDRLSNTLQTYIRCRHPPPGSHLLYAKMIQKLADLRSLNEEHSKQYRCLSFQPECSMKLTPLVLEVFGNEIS
How it was run: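 Steps: transfect HepG2 with GAL4-UAS-driven reporter constructs; dose compounds 24 h; isolate RNA, reverse-transcribe, PCR-amplify with 6-FAM-labelled primer extension and HpaI digestion; quantify fragments by capillary electrophoresis relative to DMSO.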

[15] = BSK_3C_SRB: Viability Assessment in the BioMAP Diversity Plus: 3C Assay (AID 2283023); settings: primary human endothelial cells (HUVEC);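 further: fitted both ways against DMSO so a hit may be signal rise or drop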
How it was run: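 Absorbance at 560 nm of sulforhodamine B-stained (0.1%) total protein served as a cytotoxicity readout in human umbilical vein endothelial cells, 24 h after chemical treatment. Signal was fitted bidirectionally relative to DMSO.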

[16] = read-out: Matrix Metallopeptidase 1 (MMP1), MMP1 (gene 4312); assay: BSK_BE3C_MMP1: BioMAP Diversity Plus: BE3C Assay for Matrix Metallopeptidase 1 (MMP1) Biomarker Activity (AID 2283024); settings: primary human bronchial epithelial cells; actives raise or lower the signal
How it was run: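 Human primary bronchial epithelial cells (BE3C system) dosed for 24 h; MMP-1 quantified by ELISA. Bidirectional fit against DMSO; cytotoxicity tracked in parallel cultures by SRB total-protein staining.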

[17] = BSK_3C_Vis: BioMAP Diversity Plus: 3C Assay for Morphology Visualization (AID 2283025); settings: primary human endothelial cells (HUVEC);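 further: fitted both ways so gain or loss versus DMSO counts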;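 on AC50: light microscopy image of cell morphology used as background control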
How it was run: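 Human umbilical vein endothelial cell morphology was inspected by light microscopy 24 h after chemical dosing; scored bidirectionally relative to DMSO.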

[18] = molecular target: human Retinoic Acid Receptor gamma (RARg), RARG (gene 5916) (UniProt P13631); assay: ATG_RARg_TRANS: Attagene TRANS-FACTORIAL HepG2 Assay for human Retinoic Acid Receptor gamma (RARg) (AID 2283009; active means hit-call score of the fitted dose curve at least 0.9, where 1 is the maximum)
Chain of human Retinoic Acid Receptor gamma (RARg), RARG (gene 5916) (P13631 whole entry, looked up, the tested form may be a part): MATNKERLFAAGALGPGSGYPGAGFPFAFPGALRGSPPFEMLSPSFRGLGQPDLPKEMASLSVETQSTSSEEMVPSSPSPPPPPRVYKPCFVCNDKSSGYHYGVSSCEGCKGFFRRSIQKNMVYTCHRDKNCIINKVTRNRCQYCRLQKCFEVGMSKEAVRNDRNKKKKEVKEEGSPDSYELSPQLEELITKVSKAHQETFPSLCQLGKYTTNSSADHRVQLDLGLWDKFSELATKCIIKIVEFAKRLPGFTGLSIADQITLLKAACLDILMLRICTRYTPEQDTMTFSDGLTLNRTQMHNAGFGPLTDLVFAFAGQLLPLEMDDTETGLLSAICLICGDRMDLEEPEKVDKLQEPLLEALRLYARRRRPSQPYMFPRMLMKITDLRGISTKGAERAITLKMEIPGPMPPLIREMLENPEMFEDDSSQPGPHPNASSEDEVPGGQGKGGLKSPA
How it was run: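 HepG2 transiently transfected with GAL4-UAS reporter units and chimeric NR-Gal4 constructs; 24 h compound exposure. Reporter mRNA quantified by RT-PCR, FAM labeling, HpaI digestion and capillary electrophoresis; gain-of-signal versus DMSO.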

Measured: AC50

Chain of E-selectin (Homo sapiens) (P16581 whole entry, looked up): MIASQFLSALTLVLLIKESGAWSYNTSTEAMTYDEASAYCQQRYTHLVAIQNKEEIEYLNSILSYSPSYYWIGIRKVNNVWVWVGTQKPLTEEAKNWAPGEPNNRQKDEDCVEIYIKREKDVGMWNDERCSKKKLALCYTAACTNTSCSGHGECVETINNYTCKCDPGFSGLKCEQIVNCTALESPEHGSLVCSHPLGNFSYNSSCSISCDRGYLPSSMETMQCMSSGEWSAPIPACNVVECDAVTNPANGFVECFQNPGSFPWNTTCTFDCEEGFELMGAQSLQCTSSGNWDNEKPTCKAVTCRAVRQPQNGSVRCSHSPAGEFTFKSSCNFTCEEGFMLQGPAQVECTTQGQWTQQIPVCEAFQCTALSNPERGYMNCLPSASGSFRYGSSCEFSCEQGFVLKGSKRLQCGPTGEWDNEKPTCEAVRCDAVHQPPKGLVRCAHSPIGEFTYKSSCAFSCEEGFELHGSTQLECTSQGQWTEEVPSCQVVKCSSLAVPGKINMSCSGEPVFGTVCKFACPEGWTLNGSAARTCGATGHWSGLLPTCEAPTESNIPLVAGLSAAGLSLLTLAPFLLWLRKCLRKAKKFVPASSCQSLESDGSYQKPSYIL

[Cl-].[Cl-].[Hg+2]
active: [1] 32.6 µM | [7] 36.7 µM | [8] 31 µM | [10] 30.7 µM | [11] 30 µM | [12] 31.1 µM | [13] 30.9 µM | [15] 30.3 µM | [16] 31.4 µM | [17] 37.5 µM
inactive: [2] | [3] | [4] | [5] | [6] | [9] | [14]

COP(=S)(OC)SCN1C(=O)c2ccccc2C1=O
active: [1] 28.4 µM
not listed: [3] | [4] | [6] | [8] | [14] | [16] | [18]
inactive: all other assays above

CO[C@@H]1[C@H](OC(=O)NC(=O)CCl)CC[C@]2(CO2)[C@H]1[C@@]1(C)O[C@@H]1CC=C(C)C
active: [1] 0.00962 µM | [7] 5.16 µM | [11] 8.98 µM
not listed: [3] | [8] | [18]
inactive: all other assays above

Cc1cc(N=Nc2ccccc2C)ccc1N
active: [1] 13 µM | [2] 18.3 µM | [9] 10.8 µM | [11] 27.5 µM | [12] 20 µM | [15] 11.1 µM | [17] 39 µM
not listed: [3] | [16]
inactive: all other assays above

c1ccc(C2CO2)cc1 (centres undefined)
not listed: [4] | [5] | [6] | [14] | [16] | [18]
inactive: all other assays above

CCCCCCCCCCCCCN1CC(C)OC(C)C1 (centres undefined)
active: [1] 14.5 µM | [4] 26.4 µM | [5] 26.6 µM
not listed: [3] | [8] | [14] | [16]
inactive: all other assays above

O=C1CCCO1
active: [17] 16.3 µM
not listed: [5] | [16] | [18]
inactive: all other assays above

Brc1ccc(Oc2ccccc2)cc1
active: [5] 69.7 µM | [7] 30.9 µM | [15] 28.9 µM
not listed: [3] | [6] | [8] | [18]
inactive: all other assays above

Source: PubChem BioAssay (EPA / NIEHS)
